Assay results from PubChem BioAssay AID1159580 (chemical genetic matrix, 2015).
Several values for one entry are separate records, joined by “and”; a condition that tells them apart may be missing. Equal values may be shown once. Screen size: about 5,500 compounds; about 2,000 (36%) were called active. About 18% were inconclusive and are not listed. Cut-off read from the data, not from the text of the source: active = normalized growth mostly below about 0.91 (no sharp cut-off); inconclusive = no clear call, values can overlap the other calls; inactive = mostly above about 0.92. This is one part of the list. Where a SMILES comes first, the peptide text is derived from it. Bridges are numbered along the chain shown (N, C = ends). [ ]: non-standard residue; d: D form. The star is where a group is joined. Octanoyl(6-Me) = CCC(C)CCCCC(=O)*; Dab = NCC[CH](N)C(=O)O

Assay: chemical genetic growth profiling, strain panel (AID 1159580);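 note: tested at 20 µM; growth read once vehicle control cultures reached saturation at 30 °C; 1 = growth at the plate median or of vehicle wells; lower values mean less growth of the strain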
Conditions: S. cerevisiae deletion strains, growth OD

Measured: normalized growth

CCC(C)CCCCC(=O)NC(CCN)C(=O)NC(C(=O)NC(CCN)C(=O)NC1CCNC(=O)C(C(C)O)NC(=O)C(CCN)NC(=O)C(CCN)NC(=O)C(CC(C)C)NC(=O)C(Cc2ccccc2)NC(=O)C(CCN)NC1=O)C(C)O (configuration not stated) ({Octanoyl(6-Me)}-[Dab]T[Dab][Dab][Dab]FL[Dab][Dab]T; lactam 4-C; configuration not given here)
inactive: locus YAL013W, strain DEP1, stronger effect = lower value 1 | locus YAL021C, strain ccr4, stronger effect = lower value 0.95 | locus YAL026C, strain drs2, stronger effect = lower value 0.934 | locus YAL030W, strain snc1, stronger effect = lower value 0.99 | locus YBL061C, strain skt5, stronger effect = lower value 0.99 | locus YBR009C, strain hhf1, stronger effect = lower value 0.98 | locus YBR021W, strain FUR4, stronger effect = lower value 0.996 | locus YBR023C, strain chs3, stronger effect = lower value 0.99 | locus YBR171W, strain sec66, stronger effect = lower value 1 | locus YBR229C, strain ROT2, stronger effect = lower value 1 | locus YBR231C, strain swc5, stronger effect = lower value 1 | locus YBR279W, strain paf1, stronger effect = lower value 0.99 | locus YCL011C, strain gbp2, stronger effect = lower value 0.995 | locus YCL016C, strain dcc1, stronger effect = lower value 0.975 | locus YCL029C, strain bik1, stronger effect = lower value 1.02 | locus YCL061C, strain MRC1, stronger effect = lower value 0.959 | locus YCL069W, strain vba3, stronger effect = lower value 0.999 | locus YCR088W, strain abp1, stronger effect = lower value 0.997 | locus YDL005C, strain med2, stronger effect = lower value 0.99 | locus YDL035C, strain GPR1, stronger effect = lower value 0.973 | locus YDL040C, strain nat1, stronger effect = lower value 1 | locus YDL074C, strain BRE1, stronger effect = lower value 1.01 | locus YDL101C, strain DUN1, stronger effect = lower value 1.02 | locus YDL134C, strain PPH21, stronger effect = lower value 0.997 | locus YDL185W, strain tfp1, stronger effect = lower value 1 | locus YDL192W, strain arf1, stronger effect = lower value 0.991 | locus YDR001C, strain nth1, stronger effect = lower value 1.01 | locus YDR069C, strain doa4, stronger effect = lower value 0.989 | locus YDR101C, strain arx1, stronger effect = lower value 1.01 | locus YDR137W, strain rgp1, stronger effect = lower value 1.08 | locus YDR150W, strain NUM1, stronger effect = lower value 0.995 | locus YDR159W, strain sac3, stronger effect = lower value 0.985 | locus YDR162C, strain NBP2, stronger effect = lower value 0.99 | locus YDR195W, strain ref2 0.953 | locus YDR297W, strain sur2, stronger effect = lower value 0.994 | locus YDR318W, strain mcm21, stronger effect = lower value 1.01 | locus YDR334W, strain swr1, stronger effect = lower value 1 | locus YDR335W, strain msn5, stronger effect = lower value 0.998 | locus YDR388W, stronger effect = lower value 1.01 | locus YDR392W, strain spt3, stronger effect = lower value 0.802 | locus YDR502C, strain sam2, stronger effect = lower value 0.997 | locus YEL003W, strain gim4, stronger effect = lower value 0.997 | locus YEL037C, strain rad23, stronger effect = lower value 1 | locus YEL061C, strain CIN8 (second series), stronger effect = lower value 1 | locus YEL061C, strain CIN8, stronger effect = lower value 0.998 | locus YER015W, strain faa2, stronger effect = lower value 0.992 | locus YER016W, strain bim1, stronger effect = lower value 1 | locus YER110C, stronger effect = lower value 1.02 | locus YER111C, strain swi4, stronger effect = lower value 1 | locus YER155C, strain BEM2 (second series), stronger effect = lower value 0.91 | locus YER155C, strain BEM2, stronger effect = lower value 1.02 | locus YER167W, strain BCK2, stronger effect = lower value 0.996 | locus YFR010W, strain ubp6, stronger effect = lower value 0.999 | locus YGL078C, strain dbp3, stronger effect = lower value 0.993 | locus YGL086W, strain mad1, stronger effect = lower value 0.989 | locus YGL167C, strain pmr1, stronger effect = lower value 0.978 | locus YGL173C, strain kem1, stronger effect = lower value 0.99 | locus YGL227W, strain vid30, stronger effect = lower value 1.01 | locus YGL240W, strain doc1, stronger effect = lower value 0.986 | locus YGL248W, strain PDE1, stronger effect = lower value 1.01 | locus YGL253W, strain hxk2, stronger effect = lower value 1.01 | locus YGR078C, strain PAC10, stronger effect = lower value 1.02 | locus YGR135W, strain pre9, stronger effect = lower value 0.998 | locus YGR229C, strain SMI1, stronger effect = lower value 0.976 | locus YGR252W, strain gcn5, stronger effect = lower value 0.937 | locus YHR013C, strain ard1, stronger effect = lower value 0.901 | locus YHR027C, strain rpn1, stronger effect = lower value 0.989 | locus YHR030C, strain SLT2, stronger effect = lower value 1 and 0.991 | locus YHR079C, strain IRE1 (second series), stronger effect = lower value 1.01 | locus YHR079C, strain IRE1, stronger effect = lower value 0.995 | locus YHR094C, strain hxt1, stronger effect = lower value 1.01 | locus YHR129C, strain ARP1, stronger effect = lower value 1.01 | locus YHR142W, strain chs7, stronger effect = lower value 1.01 | locus YHR200W, strain rpn10, stronger effect = lower value 0.996 | locus YIL066C, strain RNR3, stronger effect = lower value 0.984 | locus YIL073C, strain SPO22, stronger effect = lower value 1.02 | locus YIL125W, strain kgd1, stronger effect = lower value 0.994 | locus YIR030C, strain dcg1, stronger effect = lower value 1.01 | locus YJL092W, strain hpr5, stronger effect = lower value 1 | locus YJL095W, strain BCK1 (second series), stronger effect = lower value 1.01 | locus YJL095W, strain BCK1, stronger effect = lower value 1.02 and 1 | locus YJL115W, strain asf1, stronger effect = lower value 0.977 | locus YJL129C, strain trk1, stronger effect = lower value 1.09 | locus YJL134W, strain LCB3, stronger effect = lower value 1 | locus YJL154C, strain vps35, stronger effect = lower value 1.01 | locus YJL164C, strain tpk1, stronger effect = lower value 0.98 | locus YJL166W, strain qcr8, stronger effect = lower value 0.981 | locus YJL168C, strain set2, stronger effect = lower value 1.01 | locus YJL187C, strain SWE1 (second series), stronger effect = lower value 1.02 | locus YJL187C, strain SWE1, stronger effect = lower value 0.998 | locus YJR043C, strain POL32, stronger effect = lower value 1.02 | locus YJR066W, strain TOR1, stronger effect = lower value 0.97
